# Data as given in ChEMBL document CHEMBL3988442, “University of Dundee, Small-Polar-MMV Screening Library” (2021).
# For some assays here: Results with a measured potency or affinity are listed apart.
# How the values were obtained:
# [1] = target: T1, Methionyl-tRNA synthetase, putative (Leishmania donovani (strain BPK282A1)) (UniProt E9BF75); assay: Leishmania donovani Methionine tRNA synthetase (LdMetRS):v7. Dose response assay; format: functional; parameters: conc 80 nM, time 150 minutes
# T1 sequence (whole entry): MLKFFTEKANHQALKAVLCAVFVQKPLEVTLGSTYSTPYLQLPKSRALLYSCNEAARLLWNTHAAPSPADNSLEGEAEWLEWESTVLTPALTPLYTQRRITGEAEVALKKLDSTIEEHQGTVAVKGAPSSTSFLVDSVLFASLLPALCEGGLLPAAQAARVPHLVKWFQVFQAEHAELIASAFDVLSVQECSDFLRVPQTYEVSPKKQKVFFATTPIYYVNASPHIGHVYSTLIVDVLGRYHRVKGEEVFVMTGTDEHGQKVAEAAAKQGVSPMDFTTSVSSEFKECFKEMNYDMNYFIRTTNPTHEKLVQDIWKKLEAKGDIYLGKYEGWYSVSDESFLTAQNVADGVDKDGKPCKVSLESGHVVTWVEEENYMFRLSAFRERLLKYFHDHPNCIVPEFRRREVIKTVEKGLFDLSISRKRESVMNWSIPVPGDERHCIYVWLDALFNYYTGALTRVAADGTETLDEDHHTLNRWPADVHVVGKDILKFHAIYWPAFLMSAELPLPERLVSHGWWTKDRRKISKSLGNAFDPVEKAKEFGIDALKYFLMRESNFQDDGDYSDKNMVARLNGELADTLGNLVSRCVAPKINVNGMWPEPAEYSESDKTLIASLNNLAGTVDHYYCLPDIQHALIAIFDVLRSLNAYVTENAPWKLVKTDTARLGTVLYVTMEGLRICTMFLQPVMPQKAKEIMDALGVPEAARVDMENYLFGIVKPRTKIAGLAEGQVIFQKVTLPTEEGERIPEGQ
# [2] = target: Protein translocase subunit SecA (Escherichia coli (strain K12)) (UniProt P10408); assay: Assay to Identify E. coli SecA ATPase Inhibitors; format: functional; parameters: scale not given: direction of the effect not stated beside the values; settings: 30 µM
# [3] = target: T2, Ubiquitin-activating enzyme e1, putative (Leishmania donovani (strain BPK282A1)) (UniProt E9BSI1); assay: Leishmania donovani Ubiquitin Activating Enzyme (LdE1); format: functional; parameters: scale not given: direction of the effect not stated beside the values; settings: 30 µM
# T2 sequence (whole entry): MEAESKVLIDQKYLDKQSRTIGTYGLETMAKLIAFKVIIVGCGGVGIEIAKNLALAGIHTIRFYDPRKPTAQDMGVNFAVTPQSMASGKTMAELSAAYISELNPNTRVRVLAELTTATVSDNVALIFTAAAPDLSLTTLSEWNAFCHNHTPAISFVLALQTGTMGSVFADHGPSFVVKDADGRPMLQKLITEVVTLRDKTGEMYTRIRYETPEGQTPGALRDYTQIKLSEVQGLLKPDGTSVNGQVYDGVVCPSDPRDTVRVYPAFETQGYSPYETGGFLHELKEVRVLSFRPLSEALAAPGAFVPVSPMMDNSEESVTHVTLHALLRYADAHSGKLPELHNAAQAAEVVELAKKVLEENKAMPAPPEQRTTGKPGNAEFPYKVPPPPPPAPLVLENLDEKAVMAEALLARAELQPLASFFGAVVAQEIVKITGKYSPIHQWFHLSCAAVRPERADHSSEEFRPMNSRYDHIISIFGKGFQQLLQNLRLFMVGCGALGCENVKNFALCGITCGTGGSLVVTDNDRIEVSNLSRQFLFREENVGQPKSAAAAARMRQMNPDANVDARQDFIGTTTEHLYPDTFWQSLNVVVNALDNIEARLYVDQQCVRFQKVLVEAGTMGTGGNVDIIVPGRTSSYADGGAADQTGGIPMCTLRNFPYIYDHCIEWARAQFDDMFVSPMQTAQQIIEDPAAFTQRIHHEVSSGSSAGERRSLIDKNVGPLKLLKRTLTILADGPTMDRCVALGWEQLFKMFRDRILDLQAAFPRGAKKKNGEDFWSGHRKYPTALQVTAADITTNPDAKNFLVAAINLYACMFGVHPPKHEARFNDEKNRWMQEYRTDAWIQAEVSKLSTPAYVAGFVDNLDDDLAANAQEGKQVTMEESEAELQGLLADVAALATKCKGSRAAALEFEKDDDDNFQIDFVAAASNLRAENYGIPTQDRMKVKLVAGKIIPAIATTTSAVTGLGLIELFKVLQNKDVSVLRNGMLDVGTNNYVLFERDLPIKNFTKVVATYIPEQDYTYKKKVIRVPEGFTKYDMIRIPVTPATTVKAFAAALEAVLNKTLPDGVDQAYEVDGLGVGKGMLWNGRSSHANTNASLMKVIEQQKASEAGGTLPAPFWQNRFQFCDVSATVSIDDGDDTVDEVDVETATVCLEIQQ
# [4] = target: AMP-activated protein kinase, AMPK (Homo sapiens) (UniProt P54646+O43741+P54619+Q9UGJ0+Q9Y478+Q13131+Q9UGI9); assay: AMP-dependent Kinase enzyme assay. An in vitro enzyme assay that detects ADP turnover that is directly proportional to AMPK activity. This uses naive AMPK that is activated during the assay with MK-8722; format: functional; parameters: scale not given: direction of the effect not stated beside the values; settings: 30 µM
# [5] = target: Sialic acid-binding Ig-like lectin 9 (Homo sapiens) (UniProt Q9Y336); assay: Hs-Siglec9 ALPHAscreen SOP 20170721; parameters: scale not given: direction of the effect not stated beside the values; settings: 10 µM
# [6] = system: Trypanosoma cruzi; assay: Trypanosoma cruzi phosphomannomutase and mannose-1-phosphate guanylyltransferase assay; format: functional; parameters: scale not given: direction of the effect not stated beside the values; settings: 10 µM
# [7] = target: T3, Arginase-2, mitochondrial (Homo sapiens) (UniProt P78540); assay: in vitro enzyme assay to detect the production of urea directly proportional to the activity of Arginase II; format: functional; parameters: scale not given: in the data most compounds retested in dose-response had high values; settings: 33.3 µM
# T3 sequence (whole entry): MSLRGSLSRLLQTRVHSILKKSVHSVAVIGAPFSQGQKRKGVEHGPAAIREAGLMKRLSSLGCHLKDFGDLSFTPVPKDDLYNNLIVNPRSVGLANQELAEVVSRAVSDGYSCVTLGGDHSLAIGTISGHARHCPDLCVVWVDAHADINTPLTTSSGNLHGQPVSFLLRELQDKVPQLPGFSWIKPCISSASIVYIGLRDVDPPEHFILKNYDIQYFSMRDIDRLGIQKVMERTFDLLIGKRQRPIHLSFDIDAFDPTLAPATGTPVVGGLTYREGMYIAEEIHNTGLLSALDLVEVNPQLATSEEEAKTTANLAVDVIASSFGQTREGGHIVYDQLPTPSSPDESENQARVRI
# [8] = target: T4, Proteasome subunit beta (Trypanosoma cruzi) (UniProt O96673); assay: Trypanosoma cruzi proteasome chymotrypsin-like activity (TcProtChymo) assay.; format: functional; parameters: scale not given: in the data most compounds retested in dose-response had high values; settings: 9.37 µM
# T4 sequence (whole entry): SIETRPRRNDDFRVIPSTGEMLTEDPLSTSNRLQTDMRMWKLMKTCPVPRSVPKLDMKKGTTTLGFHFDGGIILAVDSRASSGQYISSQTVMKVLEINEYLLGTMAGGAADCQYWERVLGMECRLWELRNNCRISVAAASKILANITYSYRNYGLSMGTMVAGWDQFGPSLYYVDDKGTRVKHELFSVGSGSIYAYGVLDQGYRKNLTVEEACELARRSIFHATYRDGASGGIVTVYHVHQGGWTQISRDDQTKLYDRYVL
# [9] = species on record: Homo sapiens; assay: To identify inhibition of the IFN signalling (Jak-Stat) pathway via expression of an eGFP reporter gene under the control of an IFN-stimulated response element (ISRE) containing MxA promoter.; format: functional; parameters: scale not given: direction of the effect not stated beside the values; settings: 30 µM
# [10] = target: T5, Tyrosyl-tRNA synthetase, putative (Trypanosoma cruzi (strain CL Brener)) (UniProt Q4DSP6); assay: Trypanosoma cruzi tyrosyl tRNA synthetase (TcYRS) _High Tyrosine SOP; format: functional; parameters: scale not given: in the data most compounds retested in dose-response had high values; settings: 30 µM
# T5 sequence (whole entry): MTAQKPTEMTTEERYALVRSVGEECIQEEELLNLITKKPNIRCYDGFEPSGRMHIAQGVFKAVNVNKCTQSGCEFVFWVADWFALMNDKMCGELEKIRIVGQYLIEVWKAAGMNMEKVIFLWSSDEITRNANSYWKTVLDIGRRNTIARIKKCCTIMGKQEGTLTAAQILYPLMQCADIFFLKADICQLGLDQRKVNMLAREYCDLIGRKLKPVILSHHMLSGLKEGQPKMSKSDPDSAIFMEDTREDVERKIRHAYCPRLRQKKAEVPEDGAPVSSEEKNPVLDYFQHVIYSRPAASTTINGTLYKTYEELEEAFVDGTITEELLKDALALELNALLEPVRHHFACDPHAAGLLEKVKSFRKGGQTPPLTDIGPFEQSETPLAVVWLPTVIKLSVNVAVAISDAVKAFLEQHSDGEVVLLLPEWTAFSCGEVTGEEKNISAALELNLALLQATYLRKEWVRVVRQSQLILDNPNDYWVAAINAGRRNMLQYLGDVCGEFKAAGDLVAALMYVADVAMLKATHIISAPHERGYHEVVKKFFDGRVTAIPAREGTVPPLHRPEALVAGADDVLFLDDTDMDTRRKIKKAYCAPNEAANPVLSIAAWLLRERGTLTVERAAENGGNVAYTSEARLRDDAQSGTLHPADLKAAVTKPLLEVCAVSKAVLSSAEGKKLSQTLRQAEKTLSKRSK
# [11] = target: T5, Tyrosyl-tRNA synthetase, putative (Trypanosoma cruzi (strain CL Brener)); assay: Trypanosoma cruzi tyrosyl tRNA synthetase (TcYRS) SOP; format: functional; parameters: scale not given: direction of the effect not stated beside the values; settings: 30 µM
# [12] = target: Chromo domain-containing protein 1 (Saccharomyces cerevisiae (strain ATCC 204508 / S288c) (Baker's yeast)) (UniProt P32657); assay: ScCHD-1 Enzyme Inhibition Assay; format: functional; parameters: scale not given: in the data most compounds retested in dose-response had high values; settings: 30 µM
# Sequence of Chromo domain-containing protein 1 (Saccharomyces cerevisiae (strain ATCC 204508 / S288c) (Baker's yeast)) (P32657 whole entry, the tested form may be a part): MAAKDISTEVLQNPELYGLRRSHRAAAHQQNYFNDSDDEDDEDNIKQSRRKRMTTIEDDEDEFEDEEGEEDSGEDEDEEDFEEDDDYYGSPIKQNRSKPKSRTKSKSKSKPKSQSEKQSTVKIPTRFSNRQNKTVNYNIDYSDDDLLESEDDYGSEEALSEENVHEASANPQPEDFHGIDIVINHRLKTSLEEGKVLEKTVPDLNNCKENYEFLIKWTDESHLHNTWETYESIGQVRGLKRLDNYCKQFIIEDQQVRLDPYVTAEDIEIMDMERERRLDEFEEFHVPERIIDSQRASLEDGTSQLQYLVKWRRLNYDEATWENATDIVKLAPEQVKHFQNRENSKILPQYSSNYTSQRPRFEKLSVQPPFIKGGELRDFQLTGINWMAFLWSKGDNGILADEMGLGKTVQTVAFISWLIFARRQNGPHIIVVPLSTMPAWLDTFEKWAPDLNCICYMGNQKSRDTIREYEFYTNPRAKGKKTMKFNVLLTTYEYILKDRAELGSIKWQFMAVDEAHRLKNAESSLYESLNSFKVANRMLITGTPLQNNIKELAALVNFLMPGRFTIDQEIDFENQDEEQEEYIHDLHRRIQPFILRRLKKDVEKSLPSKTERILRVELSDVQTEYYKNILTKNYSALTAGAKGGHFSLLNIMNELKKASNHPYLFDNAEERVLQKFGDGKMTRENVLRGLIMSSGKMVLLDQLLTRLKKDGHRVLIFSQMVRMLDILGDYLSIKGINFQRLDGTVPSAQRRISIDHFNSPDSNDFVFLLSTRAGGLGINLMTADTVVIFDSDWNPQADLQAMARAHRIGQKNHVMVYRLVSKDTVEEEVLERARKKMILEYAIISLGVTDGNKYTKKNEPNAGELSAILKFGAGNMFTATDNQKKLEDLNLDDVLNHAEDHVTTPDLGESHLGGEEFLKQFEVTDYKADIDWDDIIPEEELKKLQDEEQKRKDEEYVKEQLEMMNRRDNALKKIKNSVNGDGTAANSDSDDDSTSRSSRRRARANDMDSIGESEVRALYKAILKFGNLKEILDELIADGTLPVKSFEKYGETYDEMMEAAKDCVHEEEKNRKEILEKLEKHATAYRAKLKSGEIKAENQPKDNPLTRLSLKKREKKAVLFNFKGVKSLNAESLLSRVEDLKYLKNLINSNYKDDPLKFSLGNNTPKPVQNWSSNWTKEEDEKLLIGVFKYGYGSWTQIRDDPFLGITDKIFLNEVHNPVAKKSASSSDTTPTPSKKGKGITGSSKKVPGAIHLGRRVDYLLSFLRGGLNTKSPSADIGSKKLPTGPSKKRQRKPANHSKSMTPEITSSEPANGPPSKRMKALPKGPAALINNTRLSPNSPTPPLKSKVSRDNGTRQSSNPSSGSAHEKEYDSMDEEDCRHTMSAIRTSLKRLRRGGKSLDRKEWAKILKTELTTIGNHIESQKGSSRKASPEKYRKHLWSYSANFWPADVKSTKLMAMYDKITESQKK
# Sequence of Sialic acid-binding Ig-like lectin 9 (Homo sapiens) (Q9Y336 whole entry): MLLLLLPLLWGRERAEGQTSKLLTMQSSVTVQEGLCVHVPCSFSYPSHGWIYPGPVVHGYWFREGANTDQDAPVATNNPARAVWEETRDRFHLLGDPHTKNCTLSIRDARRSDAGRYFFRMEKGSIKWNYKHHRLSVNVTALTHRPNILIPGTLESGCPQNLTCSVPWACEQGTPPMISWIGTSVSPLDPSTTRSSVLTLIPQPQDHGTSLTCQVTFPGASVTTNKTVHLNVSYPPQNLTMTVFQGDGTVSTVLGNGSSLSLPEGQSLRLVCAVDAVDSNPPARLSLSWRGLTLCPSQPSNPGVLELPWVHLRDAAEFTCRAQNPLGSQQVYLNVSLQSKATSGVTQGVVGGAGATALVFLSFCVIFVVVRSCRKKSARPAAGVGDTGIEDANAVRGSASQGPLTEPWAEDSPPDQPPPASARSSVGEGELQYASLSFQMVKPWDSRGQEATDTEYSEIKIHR
# Sequence of Protein translocase subunit SecA (Escherichia coli (strain K12)) (P10408 whole entry): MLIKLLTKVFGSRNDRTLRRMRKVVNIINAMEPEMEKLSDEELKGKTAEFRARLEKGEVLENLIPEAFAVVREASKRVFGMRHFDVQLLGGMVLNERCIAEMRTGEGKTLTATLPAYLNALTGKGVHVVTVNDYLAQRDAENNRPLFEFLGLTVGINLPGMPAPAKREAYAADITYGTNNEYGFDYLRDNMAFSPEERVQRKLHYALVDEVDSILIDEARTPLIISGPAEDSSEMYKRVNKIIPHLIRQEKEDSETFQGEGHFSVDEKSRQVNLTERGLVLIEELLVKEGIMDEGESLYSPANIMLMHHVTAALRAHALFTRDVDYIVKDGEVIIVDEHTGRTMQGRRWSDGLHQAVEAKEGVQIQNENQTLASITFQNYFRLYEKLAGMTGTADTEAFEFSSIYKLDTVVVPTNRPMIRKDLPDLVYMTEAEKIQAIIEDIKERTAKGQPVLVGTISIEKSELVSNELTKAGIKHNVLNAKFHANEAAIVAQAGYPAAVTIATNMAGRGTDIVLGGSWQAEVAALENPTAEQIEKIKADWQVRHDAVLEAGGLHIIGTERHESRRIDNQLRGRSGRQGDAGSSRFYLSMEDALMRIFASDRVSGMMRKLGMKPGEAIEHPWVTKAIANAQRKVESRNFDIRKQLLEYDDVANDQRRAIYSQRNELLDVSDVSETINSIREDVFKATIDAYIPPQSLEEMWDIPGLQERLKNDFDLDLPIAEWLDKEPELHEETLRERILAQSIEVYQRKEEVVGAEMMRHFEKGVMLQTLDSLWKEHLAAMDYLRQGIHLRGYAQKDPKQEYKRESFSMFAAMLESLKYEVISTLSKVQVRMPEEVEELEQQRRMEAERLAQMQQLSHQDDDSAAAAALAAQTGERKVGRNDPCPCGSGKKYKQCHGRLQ
compound,measurement,setting,value
O=C(c1ccc(F)c(Cl)c1)N1C[C@@H]2CC[C@H](C1)N(Cc1ccccc1)C2,PXC50,[1]; MAX_EFFECT 29.03225806,< 4
same,PXC50,[1]; MAX_EFFECT 41.91419142,< 4
same,PXC50,[1]; MAX_EFFECT 44.92753623,< 4
same,Percent Effect,[2],-1.36%
same,Percent Effect,[3],-13.7%
same,Percent Effect,[4],5.89%
same,Percent Effect,[5],19.2%
same,Percent Effect,[6],-6.15%
same,Percent Effect,[7],1.6%
same,Percent Effect,[8],11.2%
same,Percent Effect,[9],-10.1%
same,Percent Effect,[10],11.5%
same,Percent Effect,[11],25.9%
same,Percent Effect,[12],0.975%
